In the library only some 9.2% were active in any assay of this set; here they are far more common.
SMN2 splice enh: qHTS Assay for Enhancers of SMN2 Splice Variant Expression; HEK293 SMN2-luciferase splicing reporter, luminescence, 30-36 h; Potency, µM (doses to about 46.1 µM), for the others: at the top dose activity change, positive = activation, hits mostly activators; hit rate 2.8% among 210,000; further: % of control where 0% means no effect; nearly all actives have a fitted effect of over 55% in size
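HEK293 cells carry an SMN2 […]–luciferase reporter in which exon 7 inclusion puts luciferase in frame. Cells were plated 10-12 h before compound addition, then incubated 30-36 h at 37C. ONE-Glo luminescence was read; sodium butyrate at 4.5 mM final served as control.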
FLuc counter: qHTS profiling assay for firefly luciferase inhibitor/activator using purifed enzyme and Km concentrations of substrates (counterscreen for miR-21 project); Luciferin 4-monooxygenase (Photinus pyralis), P08659; purified FLuc, Km substrates, luminescence inhibition; Potency, µM (titrated, usually from 57.5 µM), without a hit: top-dose activity change, negative = inhibition, hits mostly inhibitors; hit rate 6.9% among 360,000; AID 588342, 2011;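 further: plate controls were vehicle for no effect and reference inhibitor for full effect; nearly all actives have a fitted effect of over 55% in size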
Target sequence (P08659 whole entry, looked up): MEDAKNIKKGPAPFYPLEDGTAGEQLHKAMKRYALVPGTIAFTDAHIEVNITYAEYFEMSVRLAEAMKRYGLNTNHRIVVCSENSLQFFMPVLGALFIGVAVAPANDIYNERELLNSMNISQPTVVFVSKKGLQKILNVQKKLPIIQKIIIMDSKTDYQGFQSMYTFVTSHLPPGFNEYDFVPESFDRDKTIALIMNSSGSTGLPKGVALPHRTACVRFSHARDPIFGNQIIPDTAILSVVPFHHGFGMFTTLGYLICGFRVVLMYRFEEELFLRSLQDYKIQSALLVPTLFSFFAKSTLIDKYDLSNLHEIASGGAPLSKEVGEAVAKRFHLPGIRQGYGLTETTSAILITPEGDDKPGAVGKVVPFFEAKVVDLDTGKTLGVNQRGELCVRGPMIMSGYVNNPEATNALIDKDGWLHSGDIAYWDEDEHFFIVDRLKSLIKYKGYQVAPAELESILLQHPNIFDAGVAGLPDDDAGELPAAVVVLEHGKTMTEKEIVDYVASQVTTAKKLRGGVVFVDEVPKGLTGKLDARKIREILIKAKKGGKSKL
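Biochemical qHTS of compounds, final roughly 60 µM downward over six points, against 10 nM purified firefly luciferase using Km concentrations of substrates (10 uM D-luciferin, 10 uM ATP) in Tris acetate pH 7.5 buffer; luminescence output.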
Rab9 promoter act: qHTS Assay for Rab9 Promoter Activators; hit rate 2.8% among 320,000; Huh7 Rab9 promoter-luciferase reporter, luminescence, 24 h; Potency, µM (series often up to 9.22 µM), for the others: at the top dose activation, negative = inhibition, actives largely listed as activators; AID 485297, 2010; further: % of control where 0% means no effect; nearly all actives have a fitted effect of over 60% in size
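Promoter activation is measured as luciferase luminescence in Huh7 cells stably transfected with a Rab9 promoter–luciferase construct, following 24 h compound exposure at 37 °C and 10 min reagent incubation at ambient temperature.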
NPC1 prom act: qHTS Assay for NPC1 Promoter Activators; Huh7 NPC1 promoter luciferase reporter, 24 h; Potency, µM (doses to about 9.22 µM), without a hit: top-dose activation, usual class: activators; hit rate 2.4% among 320,000; AID 485313, 2010; further: % of control where 0% means no effect; nearly all actives have a fitted effect of over 60% in size
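Readout is luciferase luminescence, reflecting NPC1 promoter activation in stably transfected Huh7 cells after 24 h compound exposure at 37 °C in reduced-serum medium with 10% FBS.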
ELG1 genotox: qHTS screen for small molecules that induce genotoxicity in human embryonic kidney (HEK293T) cells expressing luciferase-tagged ELG1; AID 504466, 2011; Potency, µM (titrated, usually from 46 µM), inactives show top-dose activity change, positive = activation, hits mostly activators; HEK293T ELG1-luciferase reporter, luminescence, 16 h; hit rate 1.3% among 330,000; further: % of control where 0% means no effect; nearly all actives have a fitted effect of over 60% in size
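ELG1-luciferase HEK293T cells, 2,000/well; compound pinned in; 16 hr, 37 °C, 5% CO2; ONE-Glo, 30 min RT; luminescence on CCD imager.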
ELG1 DNA repair: qHTS screen for small molecules that inhibit ELG1-dependent DNA repair in human embryonic kidney (HEK293T) cells expressing luciferase-tagged ELG1 | hit rate 2.3% among 330,000 | HEK293T ELG1-luciferase reporter, luminescence, 16 h; DNA damage induced by 5-fluorouridine | Potency, µM (highest dose often 46.1 µM), without a hit: top-dose activity change, negative = inhibition, hits mostly inhibitors | AID 504467, 2011; further: on the % scale 0 is the no-effect control and ±100 the full control effect; nearly all actives have a fitted effect of over 55% in size
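Quantitative HTS, concentration-response format. 2,000 cells/well co-treated with 5-fluorouridine and compound, 16 hr in 5% CO2 at 37 °C; ONE-Glo luminescence read after 30 min.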
* hit, by the source's call; ? = inconclusive; . = no result given; [ ] = remark or other dose. The call rests on the fitted dose curve; in most records, active means well fitted curve in the direction sought with a large enough effect; inconclusive means small, poorly fitted or top-dose-only effect, or another doubt; inactive means no such curve, though single readings can be large; an effect the other way counts as inactive or inconclusive. Potency means the concentration at half of the fitted maximal effect.

SMILES | SMN2 splice enh | FLuc counter | Rab9 promoter act | NPC1 prom act | ELG1 genotox | ELG1 DNA repair
O=C(NCCC1=CCCCC1)C1CCN(C(=O)Cc2ccccc2)CC1 | . | -2% | -3% | 1% | 0% | 5%
CCCCC(=O)Nc1cccc(C(=O)N/N=C/c2ccc(OC)cc2OC)c1 | -18% | 17µM* | 1% | -1% | 0% | -19%
Cc1ccc(S(=O)(=O)O[C@H]2CC(C(C)(C)C)CC[C@@H]2c2ccccc2)cc1 (stereo not given in full) | 0%[9.22 µM] | . | . | . | . | .
CCN(CCn1cccn1)Cc1ccccc1OCC(O)CN1CCc2ccccc2C1 (stereo not given) | . | 1% | -2% | 1% | -10% | -4%
O=C(Nc1ncccc1O)c1cc2ccccc2o1 | . | 3.4µM* | 0.63µM* | 3.2µM* | ? | ?
O=C(CSc1ncnc2ccccc12)c1cccs1 | . | 1.5µM* | 0.45µM* | 1.8µM* | ? | ?
O=C(c1cc2nc(-c3ccco3)cc(C(F)(F)F)n2n1)N1CCCCCC1 | -11% | 21µM* | 7% | -2% | -16% | 11%
CCCn1cnc2c(=S)nc(N)[nH]c21 | . | 0% | -1% | -2% | 0% | 6%
Cn1c(-c2ccc3nc(N)sc3c2)nc2cc(N)ccc21 | 7% | 21µM* | 23% | ? | ? | ?
COc1ccc(-n2nc(C(=O)NCC(=O)Nc3cc(Cl)c(OC)cc3OC)c3ccccc3c2=O)cc1 | . | -2% | -7% | -12% | -7% | ?
COc1ccc([N+](=O)[O-])cc1C1NN=C(c2ccccc2O)S1 (stereo not given) | -17% | ? | 16% | -3% | 4% | ?
CCCn1c(-c2cccnc2Cl)nc2cc(Cl)c(Cl)cc21 | -13% | -1% | -1% | 1% | -3% | 6%
COc1ccc(/C=C2\CN(Cc3ccccc3)C/C(=C\c3ccc(OC)cc3OC)C2=O)c(OC)c1 | -49% | 0% | 0% | -7% | 1% | ?
CCn1cc(Br)c(C(=O)Nc2ccc(Cl)c(Cl)c2)n1 | ? | ? | 3.5µM* | ? | ? | ?
CC12CCC(C(=O)NCc3ccccc3)(OC1=O)C2(C)C (stereo not given) | 14% | 3% | -2% | 13% | 0% | 4%
O=C(NC1CCCCCCC1)c1ccc2c(c1)OCO2 | 5µM* | 3µM* | 0.4µM* | 0.79µM* | 2.1µM* | ?
Cc1ccc(N(C)S(=O)(=O)c2cccc(C(=O)Nc3nc4ccccc4[nH]3)c2)cc1 | -57% | -18% | -4% | 8% | -5% | 23µM*
Cc1ccc(CN2CCSc3ccc(C(=O)NCCc4ccccc4)cc32)cc1 | 13µM* | -12% | . | . | . | .
CC(=O)c1c(C)[nH]c(C(=O)Nc2ccc(F)c(F)c2F)c1C | . | -3% | 6% | 3% | 3% | ?
Cc1ccc(C(=O)ONc2ccc(N=NC(=O)c3ccccc3O)cc2)cc1 | -42% | 12µM* | ? | 20% | ? | ?
COc1ccccc1OCCOCCOc1ccc(C)cc1Br | 5% | -11% | -3% | -7% | 0% | 1%
Cc1ccc(-c2nc3cc(NC(=O)c4cc(Br)ccc4Cl)ccc3o2)cc1 | 18% | -19% | . | . | . | .
CCOc1cc(/C=C/c2cc(C(=O)O)c3ccccc3n2)ccc1O | 13% | 4.3µM* | 2% | 1% | 10% | ?
CCOc1cc(/C=C2/SC(=S)NC2=O)ccc1OC(=O)c1ccco1 | -4% | 24µM* | 13% | 4% | 0% | ?
CC(C)CCn1c(/C=C/c2ccccc2)nc2ccccc21 | ? | 4.3µM* | . | . | . | .
SMILES | SMN2 splice enh | FLuc counter | Rab9 promoter act | NPC1 prom act | ELG1 genotox | ELG1 DNA repair
COc1ccc(/C=N/NC(=O)c2ccccc2OCc2ccccc2)c(OC)c1 | -14% | 17µM* | 1% | -2% | -12% | ?
CC1CN(C(=O)CSc2nnc(NC(=O)NC(C)(C)C)s2)CC(C)O1 (stereo not given) | . | 24µM* | -4% | -1% | 4% | 15%
Cc1ccc(OCC(=O)Nc2ccc(F)cc2)cc1C | 6% | 19µM* | -2% | -2% | ? | ?
Oc1ccccc1/C=N/NC(=S)NC1CC2CC1C1C=CCC21 (stereo not given) | . | 5.4µM* | ? | 17% | ? | ?
O=C1C2C3C=CC(C3)C2C(=O)N1c1nc2ccccc2s1 (stereo not given) | -16% | 19µM* | -5% | 2% | 0% | 28%
COc1cc(C(C)=O)ccc1COc1ccc(C(=O)OCC(N)=O)cc1OC | -36% | 12µM* | -2% | 0% | 3% | ?
O=C(O)CC(Cc1ccc(Br)cc1)C(=O)Nc1ccccc1 (stereo not given) | . | 0% | 4% | -1% | -2% | -5%
COc1ccc(/C=C/C(=O)c2ccc(Cl)s2)cc1O | -12% | 1.1µM* | 6% | -5% | ? | ?
COc1ccc(-c2nc(C)c(C(C)=O)n2O)cc1[N+](=O)[O-] | 24% | 17µM* | 13% | 4% | 1% | ?
Cc1ccccc1OCCC(=O)Nc1ccc(N2CCOCC2)cc1N1CCOCC1 | . | 5% | -3% | -2% | -1% | -12%
NC(Cc1ccc(O)c(O)c1)C(=O)O (stereo not given) | 6% | . | . | . | . | .
CCOC(=O)c1c(C)[nH]c(C2=NNC(=Nc3ccc(OCC)cc3)SC2)c1C | -33% | ? | -7% | 1% | -5% | ?
CCc1ccc(OCC(=O)N/N=C(\C)c2ccc(-n3ccnc3)cc2)cc1 | . | 1.3µM* | 18% | 15% | 9% | -11%
Nc1cccc(CCc2ccncc2)c1 | . | -3% | 15% | 3% | 0% | 9%
CC(CC(=O)N1CCN(c2ccccc2)CC1)S(=O)(=O)c1ccc2c(c1)NC(=O)CO2 (stereo not given) | . | -2% | -11% | 8% | -13% | 10µM*
Cc1nnc(NC(=O)c2ccc(S(=O)(=O)N(C)Cc3ccccc3)cc2)o1 | -23% | 6% | -4% | -3% | -10% | -29%
C/C(=N\Nc1nc2ccccc2s1)c1cccs1 | . | 0.67µM* | 3.5µM* | ? | ? | ?
CC1(C)N=C(N)N=C(N)N1c1ccc(Oc2ccc(Cl)cc2)c(Cl)c1 | . | 0% | -15%[1.84 µM] | -37% | -9% | ?
CCN(C(=O)COC(=O)c1ccc([N+](=O)[O-])o1)C1CCCCC1 | . | . | . | . | -1% | -10%
